Holding throughout (assay): DAPPL (digital affinity profiling via proximity ligation, sequencing); 10 mM Tris-HCl pH 7.5, 50 mM NaCl, 1 mM DTT, 4% glycerol, room temperature, 30 min; GST-TFs on glutathione beads, 16-mer random dsDNA library, 0.1% formaldehyde crosslink after washing; high values mean tight binding
One assay addresses T1, FLI1 (Homo sapiens, UniProt Q01543 1-452).
T1 sequence: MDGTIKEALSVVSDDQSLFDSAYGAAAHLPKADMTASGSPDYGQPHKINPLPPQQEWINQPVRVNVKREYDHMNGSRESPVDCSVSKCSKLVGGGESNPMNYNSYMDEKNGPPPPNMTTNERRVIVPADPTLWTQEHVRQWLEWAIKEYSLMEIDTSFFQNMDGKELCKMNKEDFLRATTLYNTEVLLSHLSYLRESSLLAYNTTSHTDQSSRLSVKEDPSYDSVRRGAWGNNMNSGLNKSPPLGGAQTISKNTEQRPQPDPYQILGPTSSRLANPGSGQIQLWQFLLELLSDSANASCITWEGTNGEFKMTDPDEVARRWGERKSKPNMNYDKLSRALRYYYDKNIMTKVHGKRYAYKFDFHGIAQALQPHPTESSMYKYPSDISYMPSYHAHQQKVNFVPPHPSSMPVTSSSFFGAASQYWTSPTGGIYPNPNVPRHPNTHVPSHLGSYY
Particulars: protein: recombinant; tags: N-terminal GST; dsDNA, one strand shown. An outline of the steps:
(§1)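 Beads coated with glutathione captured GST-fused human transcription factors that had been expressed in yeast, and the factors were then given DNA barcodes and pooled with a tag-only sample. The pools were incubated with 200 nmole of a random double-stranded 16-mer DNA library in Tris/NaCl/DTT/glycerol buffer for 30 min at room temperature, washed, crosslinked with 0.1% formaldehyde and proximity-ligated with BsaI/T4 ligase at 37 °C for 1 h. PCR amplification and Illumina NextSeq500 sequencing came last. Binding signal is each hexamer's read frequency for a factor divided by its frequency for the tag-only sample.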

Another assay concerns the target T2, ELK1 (Homo sapiens, UniProt P19419 1-428).
T2 sequence: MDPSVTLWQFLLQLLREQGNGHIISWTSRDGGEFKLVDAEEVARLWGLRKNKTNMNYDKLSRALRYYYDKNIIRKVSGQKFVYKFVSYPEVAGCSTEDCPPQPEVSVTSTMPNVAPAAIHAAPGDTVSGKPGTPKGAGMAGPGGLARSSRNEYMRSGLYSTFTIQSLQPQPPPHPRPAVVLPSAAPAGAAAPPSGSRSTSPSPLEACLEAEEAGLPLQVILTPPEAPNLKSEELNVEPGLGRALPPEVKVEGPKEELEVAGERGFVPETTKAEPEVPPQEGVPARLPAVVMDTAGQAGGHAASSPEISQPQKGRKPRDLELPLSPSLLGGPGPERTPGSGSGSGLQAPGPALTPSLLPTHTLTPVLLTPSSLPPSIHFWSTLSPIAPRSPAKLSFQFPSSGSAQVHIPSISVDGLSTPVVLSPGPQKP
Particulars: protein: recombinant; tags: N-terminal GST; dsDNA, one strand shown. The gist of the method:
as §1

Another assay deals with T3, GABPA (Homo sapiens, UniProt Q06546 1-454).
T3 sequence: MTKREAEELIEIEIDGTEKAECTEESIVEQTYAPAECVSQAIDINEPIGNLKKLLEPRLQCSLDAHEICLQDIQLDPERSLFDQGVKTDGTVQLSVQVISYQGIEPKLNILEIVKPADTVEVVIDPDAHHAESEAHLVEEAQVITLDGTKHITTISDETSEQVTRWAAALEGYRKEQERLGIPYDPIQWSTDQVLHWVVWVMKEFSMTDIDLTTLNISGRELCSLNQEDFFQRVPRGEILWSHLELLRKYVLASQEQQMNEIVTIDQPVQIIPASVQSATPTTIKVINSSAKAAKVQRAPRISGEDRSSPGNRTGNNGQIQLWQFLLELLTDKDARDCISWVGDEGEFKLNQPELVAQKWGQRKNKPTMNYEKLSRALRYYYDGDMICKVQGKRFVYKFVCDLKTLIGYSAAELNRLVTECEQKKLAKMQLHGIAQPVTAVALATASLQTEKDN
Particulars: protein: recombinant; tags: N-terminal GST; dsDNA, one strand shown. The gist of the method:
as §1

In a further assay the target is T4, ERG (Homo sapiens, UniProt P11308 1-479).
T4 sequence: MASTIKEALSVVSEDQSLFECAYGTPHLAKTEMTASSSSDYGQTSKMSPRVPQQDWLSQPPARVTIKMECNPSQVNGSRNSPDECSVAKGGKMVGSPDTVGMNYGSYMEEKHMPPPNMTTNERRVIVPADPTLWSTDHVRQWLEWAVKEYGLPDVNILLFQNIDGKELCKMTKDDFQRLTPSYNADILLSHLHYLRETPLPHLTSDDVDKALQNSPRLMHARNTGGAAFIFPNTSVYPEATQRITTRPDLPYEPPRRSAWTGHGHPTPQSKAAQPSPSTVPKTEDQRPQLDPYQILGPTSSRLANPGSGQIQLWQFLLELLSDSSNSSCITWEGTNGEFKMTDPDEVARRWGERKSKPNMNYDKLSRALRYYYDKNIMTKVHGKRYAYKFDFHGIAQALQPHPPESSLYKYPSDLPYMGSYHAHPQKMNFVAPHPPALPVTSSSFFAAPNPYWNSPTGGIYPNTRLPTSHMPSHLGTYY
Particulars: protein: recombinant; tags: N-terminal GST; dsDNA, one strand shown. The gist of the method: as §1

The target of another assay is ELF1 (Homo sapiens, UniProt P32519 1-619). Particulars: protein: recombinant; tags: N-terminal GST; dsDNA, one strand shown. The gist of the method:
as §1

The target of a further assay is T5, EHF (Homo sapiens, UniProt Q9NZC4 1-300).
T5 sequence: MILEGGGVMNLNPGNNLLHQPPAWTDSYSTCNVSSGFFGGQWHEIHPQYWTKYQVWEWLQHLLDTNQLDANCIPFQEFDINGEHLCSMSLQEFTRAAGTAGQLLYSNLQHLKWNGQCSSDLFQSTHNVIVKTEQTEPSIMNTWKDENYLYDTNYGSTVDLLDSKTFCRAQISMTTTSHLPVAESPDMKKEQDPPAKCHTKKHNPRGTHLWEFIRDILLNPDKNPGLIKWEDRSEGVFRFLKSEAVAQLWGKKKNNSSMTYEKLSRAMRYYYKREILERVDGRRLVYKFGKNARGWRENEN
The settings on record: protein: recombinant; tags: N-terminal GST; dsDNA, one strand shown. An outline of the steps: as §1

The target in another assay is SPI1 (Homo sapiens, UniProt P17947 1-270). Particulars: protein: recombinant; tags: N-terminal GST; dsDNA, one strand shown. The gist of the method: as §1
The target of a further assay is SPIB (Homo sapiens, UniProt Q01892 1-262). The settings on record: protein: recombinant; tags: N-terminal GST; dsDNA, one strand shown. The gist of the method:
as §1

For another assay, the target named is T6, ELK3 (Homo sapiens, UniProt P41970 1-407).
T6 sequence: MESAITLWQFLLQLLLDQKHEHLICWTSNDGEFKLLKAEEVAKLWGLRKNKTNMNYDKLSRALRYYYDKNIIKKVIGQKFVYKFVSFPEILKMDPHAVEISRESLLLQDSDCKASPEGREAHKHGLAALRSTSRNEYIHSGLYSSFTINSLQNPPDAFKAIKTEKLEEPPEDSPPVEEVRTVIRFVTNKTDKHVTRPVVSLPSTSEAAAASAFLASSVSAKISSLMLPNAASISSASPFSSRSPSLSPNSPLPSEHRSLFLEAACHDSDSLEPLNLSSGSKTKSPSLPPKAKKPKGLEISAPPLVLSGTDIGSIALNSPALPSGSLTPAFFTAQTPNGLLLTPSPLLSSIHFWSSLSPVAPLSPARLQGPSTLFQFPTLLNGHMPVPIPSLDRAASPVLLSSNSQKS
Particulars: protein: recombinant; tags: N-terminal GST; dsDNA, one strand shown. The gist of the method:
as §1

The target in a further assay is T7, FEV (Homo sapiens, UniProt Q99581 1-238).
T7 sequence: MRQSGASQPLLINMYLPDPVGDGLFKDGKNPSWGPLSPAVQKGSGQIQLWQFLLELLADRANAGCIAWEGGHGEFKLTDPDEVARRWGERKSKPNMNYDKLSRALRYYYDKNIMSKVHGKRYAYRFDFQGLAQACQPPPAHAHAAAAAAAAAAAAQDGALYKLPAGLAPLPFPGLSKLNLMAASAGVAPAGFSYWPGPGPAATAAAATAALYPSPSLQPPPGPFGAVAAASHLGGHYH
The settings on record: protein: recombinant; tags: N-terminal GST; dsDNA, one strand shown. An outline of the steps:
as §1

In the next assay the target is ETV5 (Homo sapiens, UniProt P41161 1-510). The settings on record: protein: recombinant; tags: N-terminal GST; dsDNA, one strand shown. An outline of the steps:
as §1

The target in a further assay is HSF1 (Homo sapiens, UniProt Q00613 1-529). The settings on record: protein: recombinant; tags: N-terminal GST; chain copies: 3; dsDNA, one strand shown. The gist of the method:
as §1

For a further assay, the target named is T8, SPIC (Homo sapiens, UniProt Q8N5J4 1-248).
T8 sequence: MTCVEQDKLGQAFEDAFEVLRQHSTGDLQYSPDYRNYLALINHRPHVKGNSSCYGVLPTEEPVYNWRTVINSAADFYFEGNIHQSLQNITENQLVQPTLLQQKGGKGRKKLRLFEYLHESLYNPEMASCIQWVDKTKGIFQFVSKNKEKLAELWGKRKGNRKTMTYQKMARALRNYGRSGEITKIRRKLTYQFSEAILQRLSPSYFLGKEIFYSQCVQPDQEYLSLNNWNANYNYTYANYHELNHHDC
Particulars: protein: recombinant; tags: N-terminal GST; dsDNA, one strand shown. The gist of the method:
as §1

Another assay has as its target ELF4 (Homo sapiens, UniProt Q99607 1-663). The settings on record: protein: recombinant; tags: N-terminal GST; dsDNA, one strand shown. The gist of the method:
as §1

In the next assay the target is T9, ELK4 (Homo sapiens, UniProt P28324-2 1-405).
T9 sequence: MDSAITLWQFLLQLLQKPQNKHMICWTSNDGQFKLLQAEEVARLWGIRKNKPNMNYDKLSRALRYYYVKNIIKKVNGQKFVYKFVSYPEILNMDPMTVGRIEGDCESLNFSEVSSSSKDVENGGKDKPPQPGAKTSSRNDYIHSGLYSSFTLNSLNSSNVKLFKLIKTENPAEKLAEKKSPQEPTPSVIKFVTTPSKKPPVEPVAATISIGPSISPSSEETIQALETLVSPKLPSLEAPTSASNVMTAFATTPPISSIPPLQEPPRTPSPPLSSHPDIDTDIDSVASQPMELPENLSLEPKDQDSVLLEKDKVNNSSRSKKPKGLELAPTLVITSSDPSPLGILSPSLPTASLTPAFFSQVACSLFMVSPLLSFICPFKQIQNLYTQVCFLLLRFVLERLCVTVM
The settings on record: protein: recombinant; tags: N-terminal GST; dsDNA, one strand shown. The gist of the method: as §1

The target of a further assay is T10, ETV2 (Homo sapiens, UniProt O00321 1-342).
T10 sequence: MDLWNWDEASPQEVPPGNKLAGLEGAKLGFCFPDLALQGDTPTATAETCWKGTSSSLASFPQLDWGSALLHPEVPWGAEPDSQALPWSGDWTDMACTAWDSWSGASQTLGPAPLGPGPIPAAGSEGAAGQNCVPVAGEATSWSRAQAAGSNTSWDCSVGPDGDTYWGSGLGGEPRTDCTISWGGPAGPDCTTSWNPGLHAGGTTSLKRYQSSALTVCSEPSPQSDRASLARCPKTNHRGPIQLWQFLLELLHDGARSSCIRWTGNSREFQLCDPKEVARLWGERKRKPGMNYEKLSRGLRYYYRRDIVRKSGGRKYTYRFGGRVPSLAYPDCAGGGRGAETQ
The settings on record: protein: recombinant; tags: N-terminal GST; dsDNA, one strand shown. The gist of the method: as §1

The target of the next assay is T11, ELF3 (Homo sapiens, UniProt P78545 1-371).
T11 sequence: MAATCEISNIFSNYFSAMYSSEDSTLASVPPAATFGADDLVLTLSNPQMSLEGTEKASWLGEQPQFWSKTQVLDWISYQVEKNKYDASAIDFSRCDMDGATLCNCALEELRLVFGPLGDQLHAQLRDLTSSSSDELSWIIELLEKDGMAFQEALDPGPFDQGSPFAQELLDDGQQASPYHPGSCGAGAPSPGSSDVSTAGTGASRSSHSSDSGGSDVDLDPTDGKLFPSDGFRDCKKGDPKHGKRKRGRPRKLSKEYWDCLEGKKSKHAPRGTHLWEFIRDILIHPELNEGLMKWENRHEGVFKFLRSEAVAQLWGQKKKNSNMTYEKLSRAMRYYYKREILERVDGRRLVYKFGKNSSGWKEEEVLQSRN
The settings on record: protein: recombinant; tags: N-terminal GST; dsDNA, one strand shown. The gist of the method:
as §1

For a further assay, the target named is CRX (Homo sapiens, UniProt O43186 1-299). Particulars: protein: recombinant; tags: N-terminal GST; dsDNA, one strand shown. An outline of the steps:
as §1

In another assay the target is ETV1 (Homo sapiens, UniProt P50549 1-477). The settings on record: protein: recombinant; tags: N-terminal GST; dsDNA, one strand shown. The gist of the method: as §1
Sequence of ETV1 (P50549 whole entry): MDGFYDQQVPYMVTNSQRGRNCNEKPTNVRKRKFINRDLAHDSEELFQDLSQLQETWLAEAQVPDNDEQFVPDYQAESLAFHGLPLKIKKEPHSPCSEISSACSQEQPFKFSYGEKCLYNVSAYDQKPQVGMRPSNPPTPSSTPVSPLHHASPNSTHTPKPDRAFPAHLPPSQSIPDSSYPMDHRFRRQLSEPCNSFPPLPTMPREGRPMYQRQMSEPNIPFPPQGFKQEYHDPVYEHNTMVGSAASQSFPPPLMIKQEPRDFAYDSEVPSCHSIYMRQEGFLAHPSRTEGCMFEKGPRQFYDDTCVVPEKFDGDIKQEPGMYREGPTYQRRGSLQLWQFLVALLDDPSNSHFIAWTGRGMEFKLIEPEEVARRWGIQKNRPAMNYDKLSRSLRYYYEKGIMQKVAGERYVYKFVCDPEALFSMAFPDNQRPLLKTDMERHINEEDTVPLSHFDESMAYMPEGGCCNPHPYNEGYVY

Sequence of ETV5 (P41161 whole entry): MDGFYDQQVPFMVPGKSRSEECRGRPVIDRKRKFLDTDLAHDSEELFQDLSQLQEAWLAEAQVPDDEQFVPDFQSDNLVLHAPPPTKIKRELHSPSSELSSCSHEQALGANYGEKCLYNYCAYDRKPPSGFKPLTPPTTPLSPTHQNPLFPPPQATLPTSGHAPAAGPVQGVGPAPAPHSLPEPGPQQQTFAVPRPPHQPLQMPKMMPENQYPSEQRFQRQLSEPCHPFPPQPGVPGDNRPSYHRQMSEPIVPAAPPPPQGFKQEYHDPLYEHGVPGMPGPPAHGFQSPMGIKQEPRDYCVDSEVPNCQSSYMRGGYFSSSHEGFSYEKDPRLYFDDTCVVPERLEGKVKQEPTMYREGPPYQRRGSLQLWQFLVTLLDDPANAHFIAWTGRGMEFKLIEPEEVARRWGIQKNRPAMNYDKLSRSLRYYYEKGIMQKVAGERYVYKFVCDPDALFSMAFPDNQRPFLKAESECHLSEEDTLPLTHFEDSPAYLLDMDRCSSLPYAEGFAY
Sequence of HSF1 (Q00613 whole entry): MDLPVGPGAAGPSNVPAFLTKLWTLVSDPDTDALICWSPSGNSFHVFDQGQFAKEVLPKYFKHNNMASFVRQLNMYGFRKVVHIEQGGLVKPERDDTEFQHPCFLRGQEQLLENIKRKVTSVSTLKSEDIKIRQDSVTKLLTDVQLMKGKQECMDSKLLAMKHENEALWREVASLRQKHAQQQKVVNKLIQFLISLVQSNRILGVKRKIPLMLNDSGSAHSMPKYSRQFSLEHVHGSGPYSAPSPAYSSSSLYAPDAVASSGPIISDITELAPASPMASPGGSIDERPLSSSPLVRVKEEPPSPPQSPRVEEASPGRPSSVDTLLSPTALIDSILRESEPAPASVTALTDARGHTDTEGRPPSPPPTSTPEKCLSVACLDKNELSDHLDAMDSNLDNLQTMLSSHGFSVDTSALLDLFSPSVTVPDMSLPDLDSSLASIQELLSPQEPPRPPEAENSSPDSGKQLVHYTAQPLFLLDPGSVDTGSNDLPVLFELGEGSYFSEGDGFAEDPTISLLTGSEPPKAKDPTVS
Sequence of CRX (O43186 whole entry): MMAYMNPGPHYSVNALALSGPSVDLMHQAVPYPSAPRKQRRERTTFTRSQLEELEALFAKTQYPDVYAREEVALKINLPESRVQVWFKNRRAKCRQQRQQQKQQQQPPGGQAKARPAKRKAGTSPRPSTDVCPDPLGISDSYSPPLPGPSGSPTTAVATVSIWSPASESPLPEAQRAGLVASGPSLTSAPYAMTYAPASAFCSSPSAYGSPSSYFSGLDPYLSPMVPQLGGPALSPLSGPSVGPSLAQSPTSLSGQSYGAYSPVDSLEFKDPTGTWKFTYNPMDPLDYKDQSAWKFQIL
Sequence of SPIB (Q01892 whole entry): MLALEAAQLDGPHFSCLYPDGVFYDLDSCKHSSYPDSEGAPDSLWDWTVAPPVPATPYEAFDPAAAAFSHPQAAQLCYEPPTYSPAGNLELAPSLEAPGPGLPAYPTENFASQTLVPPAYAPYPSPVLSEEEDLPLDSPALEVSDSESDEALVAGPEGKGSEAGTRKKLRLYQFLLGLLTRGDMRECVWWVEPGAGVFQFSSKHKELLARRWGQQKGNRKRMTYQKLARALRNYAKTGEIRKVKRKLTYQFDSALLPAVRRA
Sequence of ELF4 (Q99607 whole entry): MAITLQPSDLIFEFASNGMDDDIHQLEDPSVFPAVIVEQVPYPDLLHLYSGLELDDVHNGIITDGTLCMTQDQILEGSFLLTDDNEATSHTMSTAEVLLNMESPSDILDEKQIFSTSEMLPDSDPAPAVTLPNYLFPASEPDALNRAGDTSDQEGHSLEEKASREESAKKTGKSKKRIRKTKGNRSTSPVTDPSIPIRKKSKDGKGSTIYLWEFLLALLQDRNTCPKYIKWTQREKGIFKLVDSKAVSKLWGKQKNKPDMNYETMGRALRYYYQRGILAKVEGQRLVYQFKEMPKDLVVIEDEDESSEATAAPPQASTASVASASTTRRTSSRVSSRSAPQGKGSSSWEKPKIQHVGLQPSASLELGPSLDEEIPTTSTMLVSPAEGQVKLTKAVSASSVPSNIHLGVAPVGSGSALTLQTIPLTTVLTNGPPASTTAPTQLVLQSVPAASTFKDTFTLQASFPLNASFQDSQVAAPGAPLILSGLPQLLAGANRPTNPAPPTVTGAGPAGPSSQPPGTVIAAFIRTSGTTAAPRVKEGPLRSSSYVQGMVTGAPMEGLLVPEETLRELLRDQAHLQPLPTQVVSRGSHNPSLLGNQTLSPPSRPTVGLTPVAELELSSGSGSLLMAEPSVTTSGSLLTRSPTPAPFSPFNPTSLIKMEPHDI
Sequence of ELF1 (P32519 whole entry): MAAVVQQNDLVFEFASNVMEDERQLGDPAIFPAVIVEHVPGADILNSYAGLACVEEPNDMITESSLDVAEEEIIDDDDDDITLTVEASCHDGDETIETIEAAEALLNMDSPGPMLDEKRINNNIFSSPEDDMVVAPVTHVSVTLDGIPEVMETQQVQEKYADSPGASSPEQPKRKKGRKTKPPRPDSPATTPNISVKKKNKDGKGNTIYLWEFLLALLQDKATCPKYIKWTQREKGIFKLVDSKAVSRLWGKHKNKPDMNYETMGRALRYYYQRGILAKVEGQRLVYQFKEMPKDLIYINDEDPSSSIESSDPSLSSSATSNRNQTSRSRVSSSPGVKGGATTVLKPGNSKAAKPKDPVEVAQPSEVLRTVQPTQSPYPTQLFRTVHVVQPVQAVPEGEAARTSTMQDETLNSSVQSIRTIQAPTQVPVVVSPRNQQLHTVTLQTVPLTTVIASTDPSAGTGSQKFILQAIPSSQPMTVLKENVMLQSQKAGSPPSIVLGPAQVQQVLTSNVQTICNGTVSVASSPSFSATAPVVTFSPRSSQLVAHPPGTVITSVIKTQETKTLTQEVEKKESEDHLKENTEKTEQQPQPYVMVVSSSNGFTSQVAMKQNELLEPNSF

For CCTAAC, the binding signal was 1.56 fold enrichment (6-mer frequency, TF over GST control) with FLI1; 1.43 fold enrichment (6-mer frequency, TF over GST control) in the assay with ELK1; 1.37 fold enrichment (6-mer frequency, TF over GST control) with GABPA; 1.42 fold enrichment (6-mer frequency, TF over GST control) with ERG; 1.44 fold enrichment (6-mer frequency, TF over GST control) with ELF1; 1.31 fold enrichment (6-mer frequency, TF over GST control) with EHF. Also, the binding signal in the assay with SPI1 was 1.48 fold enrichment (6-mer frequency, TF over GST control); with SPIB, 1.4 fold enrichment (6-mer frequency, TF over GST control); with ELK3, 1.42 fold enrichment (6-mer frequency, TF over GST control); in the assay with FEV, 1.38 fold enrichment (6-mer frequency, TF over GST control); in the assay with ETV5, 1.42 fold enrichment (6-mer frequency, TF over GST control); with HSF1 it was 1.19 fold enrichment (6-mer frequency, TF over GST control). Moreover, the binding signal with SPIC was 1.49 fold enrichment (6-mer frequency, TF over GST control); with ELF4 it was 1.53 fold enrichment (6-mer frequency, TF over GST control); in the assay with ELK4, 1.36 fold enrichment (6-mer frequency, TF over GST control); with ETV2 it was 1.41 fold enrichment (6-mer frequency, TF over GST control); with ELF3, 1.51 fold enrichment (6-mer frequency, TF over GST control); with CRX it was 1.25 fold enrichment (6-mer frequency, TF over GST control). For the same sequence, the binding signal with ETV1 is 1.35 fold enrichment (6-mer frequency, TF over GST control).

Values taken from article PMC7862700, “An all-to-all approach to the identification of sequence-specific readers for epigenetic DNA modifications on cytosine”.
